High-throughput results from PubChem.
proKLK7 act: proKLK7 (human) activation, primary screen; P49862; purified proKLK7, EDANS-DABCYL substrate fluorescence; 100% is mature enzyme control, 0% vehicle; activation, % at 7 µM; actives 0.9% (n = 370,000);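 active means activation above the mean of all tested compounds plus 3 SD, computed per campaign excluding outliers beyond control limits, cut at about 13% in these data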
ADAM17 inh: ADAM17 inhibition, QFRET primary screen | recombinant ADAM17, EDANS/DABCYL FRET peptide cleavage | inhibition, % at 6.95 µM | actives 0.83% (n = 370,000);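 active means inhibition above the mean of compounds lying between control limits plus 3 SD, set per campaign, cut at about 8.5% in these data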;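 further: 0% = DMSO-only wells as the low control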
Target sequence (P78536 215-824 limits assumed): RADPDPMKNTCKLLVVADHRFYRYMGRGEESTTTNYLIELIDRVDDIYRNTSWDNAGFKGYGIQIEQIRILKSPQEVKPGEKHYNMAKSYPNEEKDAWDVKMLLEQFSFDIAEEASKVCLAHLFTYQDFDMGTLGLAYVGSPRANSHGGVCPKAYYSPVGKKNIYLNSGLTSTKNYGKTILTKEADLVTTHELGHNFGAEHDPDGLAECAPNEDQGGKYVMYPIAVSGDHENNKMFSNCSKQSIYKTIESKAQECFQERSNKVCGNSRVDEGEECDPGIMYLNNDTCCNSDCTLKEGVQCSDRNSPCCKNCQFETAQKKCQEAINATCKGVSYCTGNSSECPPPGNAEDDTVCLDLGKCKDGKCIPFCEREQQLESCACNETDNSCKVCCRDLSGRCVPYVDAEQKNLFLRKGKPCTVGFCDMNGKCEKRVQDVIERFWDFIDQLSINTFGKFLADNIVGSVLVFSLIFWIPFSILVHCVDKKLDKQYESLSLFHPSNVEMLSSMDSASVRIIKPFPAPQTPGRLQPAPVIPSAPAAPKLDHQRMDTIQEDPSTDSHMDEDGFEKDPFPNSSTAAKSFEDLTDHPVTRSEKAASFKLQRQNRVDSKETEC
ADAM10 inh: inhibits human ADAM10; O14672; actives 0.62% (n = 370,000); recombinant ADAM10, EDANS/DABCYL FRET peptide cleavage, 3 h; inhibition, % at 7 µM; AID 720582;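 active means inhibition above a per-campaign cutoff equal to the mean of compounds falling between control-based bounds plus 3 SD, cut at about 20% in these data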;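 further: 0% = DMSO wells while the 100% control is not disclosed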
sPLA2-III inh: Inhibits HGIII-sPLA2 liposome hydrolysis, primary screen. Q9NZ20. QFRET BODIPY PC-A2 liposome hydrolysis, fluorescence. inhibition, % at 12.2 µM. actives 0.56% (n = 370,000);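 active means inhibition above mean plus 3 SD of compounds lying within the high and low control bounds, cut at about 19% in these data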;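 further: 0% = median of test compound wells and 100% = no enzyme DMSO wells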
CendR NRP1 mod: alters CendR peptide binding to human NRP-1. AID 602438. O14786. FAM-RPARPAR peptide binding to NRP-1, fluorescence polarization. inhibition, % at 25 µM. actives 0.85% (n = 360,000);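 active means inhibition or corrected inhibition above about 18%, plus a signal ratio from 0.5 to 1.5, limit read from the data, passing the limit was not always enough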
ADAM10 ctr: inhibits human ADAM10 in ADAM17 exosite counter-screen; shares compounds with ADAM17 inh; recombinant ADAM10, EDANS/DABCYL FRET peptide cleavage, 3 h; inhibition, % at 6.95 µM; actives 47% (n = 2,900); AID 743256;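 active means mean inhibition over the triplicate runs exceeds the activity threshold set in the earlier primary screen, cut at about 20% in these data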;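 further: 0% = DMSO wells and 100% = marimastat wells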
ADAM17 confirm: confirmation of inhibitors of human ADAM17 | shares compounds with ADAM17 inh | recombinant ADAM17, EDANS/DABCYL QFRET peptide cleavage | inhibition, % at 6.95 µM | actives 65% (n = 2,900) | AID 743257;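 active means mean inhibition across replicates above the hit cutoff set in the primary screen, cut at about 8.5% in these data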;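 further: 0% = DMSO wells and 100% = marimastat wells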
* marks the source's active call; other numbers are inactive results. A selection: hits, their analogues and other compounds. The true share with any hit is near 3.4%.

What do the screens show for `O=C(Cn1nnc(-c2ccc(N3CCOCC3)cc2)n1)c1ccccc1`?
proKLK7 act: 0.9; ADAM17 inh: 6.5; ADAM10 inh: -2.7; sPLA2-III inh: -46.5

Results for CC(C)CC(CCOCCO)NC(=O)OCc1ccccc1[N+](=O)[O-] (centres undefined) ?
ADAM17 inh: -4.2; ADAM10 inh: -10.6; sPLA2-III inh: 9.8

Results for COc1cc(NC(=O)c2ccc(S(=O)(=O)N(C)c3ccccc3OC)cc2)cc(OC)c1 ?
proKLK7 act: 0.3; ADAM17 inh: 9.4*; ADAM10 inh: 19.2; sPLA2-III inh: -23.4; CendR NRP1 mod: -5.4; ADAM10 ctr: 24.7*; ADAM17 confirm: 13.2*

Results for CCCCNC(=O)C1CCCN1C(=O)NCc1ccccc1OC (centres undefined) ?
proKLK7 act: 0.0; ADAM17 inh: 1.6; ADAM10 inh: -1.8; sPLA2-III inh: 13.3

What do the screens show for `COC(=O)[C@]12C[C@H](CC(=O)NCCC(C)C)C(=O)N(CCc3ccc(OC)c(OC)c3)C1=C[C@H](COCc1ccccc1)O[C@@H]2C`?
proKLK7 act: 0.6; ADAM17 inh: -0.6; ADAM10 inh: 7.2; sPLA2-III inh: -10.8

Results for CCC1(C)Cc2ccccc2-c2nc(NCCO)n(-c3ccc(C)cc3)c(=O)c21 (centres undefined) ?
proKLK7 act: -4.7; ADAM17 inh: inactive; ADAM10 inh: inactive; sPLA2-III inh: -9.7; CendR NRP1 mod: -3.0

Results for Cc1cccc(CCNC(=O)c2ccc3c(c2)ncn3C2CCCCC2)c1 ?
proKLK7 act: 0.5; ADAM17 inh: 0.0; ADAM10 inh: 6.8; sPLA2-III inh: -5.0

What do the screens show for `CCc1ccccc1Nc1cc(C(=O)NCc2ccccn2)c2ccccc2n1`?
proKLK7 act: 0.7; ADAM17 inh: 9.0*; ADAM10 inh: 17.8; sPLA2-III inh: -10.9; CendR NRP1 mod: 13.1; ADAM10 ctr: -2.1; ADAM17 confirm: 8.1

Results for O=C(COC(=O)C1CCN(S(=O)(=O)c2ccc3c(c2)OCCO3)CC1)Nc1ccc(C(F)(F)F)cc1 ?
proKLK7 act: 0.2; ADAM17 inh: 8.7*; ADAM10 inh: 13.0; sPLA2-III inh: -36.5; CendR NRP1 mod: 13.3; ADAM10 ctr: 12.9; ADAM17 confirm: 10.7*

What do the screens show for `CCc1cc(Cn2nc(-c3ccccc3)cc2C(=O)NCCOC)on1`?
proKLK7 act: 0.4; ADAM17 inh: -1.2; ADAM10 inh: 2.0; sPLA2-III inh: -3.9; CendR NRP1 mod: -1.3

How did COc1cc(/C=N/NC(=O)c2cc(-c3ccccc3OC(C)C)nc3ccccc23)ccc1O do in these assays?
proKLK7 act: -0.8; ADAM17 inh: 10.7*; ADAM10 inh: 17.5; sPLA2-III inh: -15.4; CendR NRP1 mod: -8.0; ADAM10 ctr: 17.1; ADAM17 confirm: 15.1*

How did COc1cccc(C(=O)Nc2ccc(C(=O)NCC3COc4ccccc4O3)cc2)c1 (centres undefined) do in these assays?
proKLK7 act: 0.0; ADAM17 inh: 3.5; ADAM10 inh: -5.6; sPLA2-III inh: 2.9

What do the screens show for `CN(C)CC(=O)N[C@@H]1C[C@@H]2O[C@@H](CO)CC[C@@H]2O[C@@H]1CCc1ccc(C2=CCCCC2)cc1`?
proKLK7 act: 1.4; ADAM17 inh: 1.9; ADAM10 inh: 3.6; sPLA2-III inh: -18.4

What do the screens show for `CCc1ccc([C@H]2[C@@H]3C(=O)C[C@@H]4C(=O)N(CC)C(=O)[C@@H]4[C@@H]3CN2S(=O)(=O)c2ccc(C)cc2)cc1`?
proKLK7 act: -0.5; ADAM17 inh: 0.3; ADAM10 inh: 3.8; sPLA2-III inh: -28.7; CendR NRP1 mod: 6.9

How did CCc1ccc(NC(=O)C2=CC(c3ccc(OC)cc3)=NS(=O)(=O)N2C)cc1 do in these assays?
proKLK7 act: -1.8; ADAM17 inh: 9.2*; ADAM10 inh: 11.1; sPLA2-III inh: -3.4; CendR NRP1 mod: 8.6; ADAM10 ctr: 23.7*; ADAM17 confirm: 15.4*

Results for CC(C)(C)C(=O)NC1CCCCN(Cc2cccc(C(F)(F)F)c2)C1=O (centres undefined) ?
proKLK7 act: 0.4; ADAM17 inh: -2.0; ADAM10 inh: -2.4; sPLA2-III inh: 0.8

Results for COc1cccc(CN2C(=O)[C@@H]3Cc4c([nH]c5ccccc45)C(C)(C)N3C2=O)c1 ?
proKLK7 act: 0.4; ADAM17 inh: 8.7*; ADAM10 inh: 14.8; sPLA2-III inh: -15.2; CendR NRP1 mod: -3.9; ADAM10 ctr: 18.8; ADAM17 confirm: 13.7*

How did COc1ccc(CC(=O)NC(=S)Nc2ccc(S(=O)(=O)NC(C)(C)C)cc2)cc1 do in these assays?
proKLK7 act: -0.2; ADAM17 inh: 9.9*; ADAM10 inh: 18.2; sPLA2-III inh: -52.9; CendR NRP1 mod: 12.7; ADAM10 ctr: 31.6*; ADAM17 confirm: 14.9*

What do the screens show for `COc1cccc(COc2ccc3ccc(=O)oc3c2)c1`?
proKLK7 act: 1.0; ADAM17 inh: -20.4; ADAM10 inh: -55.3; sPLA2-III inh: -5.1; CendR NRP1 mod: 1.5

How did COc1ccc(N(C)S(=O)(=O)c2cccc(C(=O)Nc3ccc4c(c3)OCCO4)c2)cc1 do in these assays?
proKLK7 act: 0.8; ADAM17 inh: 10.7*; ADAM10 inh: 13.7; sPLA2-III inh: 0.0; CendR NRP1 mod: 5.0; ADAM10 ctr: 24.5*; ADAM17 confirm: 13.3*

What do the screens show for `COC(=O)[C@]12C[C@H](CC(=O)NCC3CCCCC3)C(=O)N(CCc3ccc(OC)c(OC)c3)C1=C[C@H](COCc1ccccc1)O[C@@H]2C`?
proKLK7 act: 1.0; ADAM17 inh: 10.6*; ADAM10 inh: 5.9; sPLA2-III inh: -6.2; ADAM10 ctr: 26.0*; ADAM17 confirm: 9.1*

What do the screens show for `CC(C)Nc1nc(NC(C)C)nc(N(C#N)CCOc2ccc(Cl)cc2Cl)n1`?
proKLK7 act: 0.3; ADAM17 inh: 9.3*; ADAM10 inh: 12.6; sPLA2-III inh: -5.7; CendR NRP1 mod: 11.9; ADAM10 ctr: 19.1; ADAM17 confirm: 12.9*

What do the screens show for `NC(=O)C1=CN([C@@H]2O[C@H](COP(=O)(O)OP(=O)(O)OC[C@H]3O[C@@H](n4cnc5c(N)ncnc54)[C@H](O)[C@@H]3O)[C@@H](O)[C@H]2O)C=CC1`?
proKLK7 act: 0.1; ADAM17 inh: -0.3; ADAM10 inh: -13.0; sPLA2-III inh: 4.4

What do the screens show for `CN(Cc1cccs1)C(=O)CCc1ccc(S(=O)(=O)N2CCOCC2)cc1`?
proKLK7 act: -0.5; ADAM17 inh: 11.4*; ADAM10 inh: 1.1; sPLA2-III inh: -0.1; CendR NRP1 mod: 2.8; ADAM10 ctr: -8.3; ADAM17 confirm: 0.9

How did O=C(N[C@@H](Cc1ccccc1)C(=O)NCP(=O)(O)OC(Cc1ccccc1)C(=O)O)OCc1ccccc1 (some centres undefined) do in these assays?
ADAM17 inh: -6.7; ADAM10 inh: -1.7; sPLA2-III inh: 5.2

How did C[C@H](O)[C@@H]1CN2CCc3c([nH]c4cccc(-c5ccccc5)c34)[C@@H]2C[C@@H]1N(C)CC1CCCCC1 do in these assays?
proKLK7 act: -0.6; ADAM17 inh: -18.0; ADAM10 inh: -68.8; sPLA2-III inh: 1.1
